High-throughput results from PubChem.
VHR inh abs: inhibitors of human VHR1 phosphatase (DUSP3); P51452; actives 0.52% (n = 290,000); recombinant VHR phosphatase, pNPP absorbance; inhibition, % at 13.3 µM; AID 1654; in the data active = inhibition above about 50%
Target sequence (P51452 whole entry, looked up): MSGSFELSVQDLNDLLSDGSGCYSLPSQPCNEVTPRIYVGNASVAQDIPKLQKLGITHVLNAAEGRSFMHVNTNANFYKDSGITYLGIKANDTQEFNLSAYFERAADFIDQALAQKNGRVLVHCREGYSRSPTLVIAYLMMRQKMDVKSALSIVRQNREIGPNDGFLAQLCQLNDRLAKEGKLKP
BJeLR viability: kills HRASV12-expressing BJeLR cells. BJeLR (HRASV12) viability, CellTiter-Glo ATP luminescence, 48 h. inhibition, % (no concentration beside the values). actives 0.17% (n = 300,000). AID 1554; in the data active = inhibition above about 50%
MazF activator: MazEF (E. coli) toxin RNase activation. P0AE70. FAM/BHQ RNA-DNA oligo cleavage fluorescence, 5 h. activation, % at 20 µM. actives 0.32% (n = 350,000); in the data active = activation above about 50%
Target sequence (P0AE70 whole entry, looked up): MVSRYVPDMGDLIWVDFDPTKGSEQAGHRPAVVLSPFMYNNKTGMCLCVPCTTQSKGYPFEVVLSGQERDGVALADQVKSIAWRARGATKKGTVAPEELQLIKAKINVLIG
Vc quorum ag-1: quorum light induction in luxS cqsA deficient V. cholerae | V. cholerae BH1578 lux reporter, luminescence, 6 h | activation, % at 18.7 µM | actives 0.16% (n = 350,000) | AID 588436; in the data active = activation mostly above about 9.7%, no sharp cut-off
PfHsp40 yeast: compounds rescuing yeast from Plasmodium falciparum HSP40 toxicity | S. cerevisiae expressing PfHsp40, growth rescue, ATP luminescence | growth rescue, % at 12.5 µM | actives 0.68% (n = 340,000); in the data active = growth rescue above about 28%, passing the limit was not always enough;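 note: yeast W303a lacking pdr1 and pdr3 grown in galactose medium; growth measured after three days at 30 °C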
3CLpro inhibitor: SARS-CoV 3CLpro protease inhibition; recombinant SARS-CoV 3CLpro, quenched FRET peptide cleavage; inhibition, % at 6 µM; actives 0.14% (n = 290,000); AID 1706; in the data active = inhibition above about 12%
Vc quorum ag-2: inducers of V. cholerae quorum light production without autoinducers. shares compounds with Vc quorum ag-1. V. cholerae BH1578 lux reporter, luminescence, 6 h. activation, % at 50 µM. 620 tested, under 10 active; call rule not given here
Numbers without * were called inactive; i = inactive; · = not tested or not shown; + = active, no number. Sampled rows, rich in hits. Any-hit rate of the full collection: about 1.7%.

SMILES	VHR inh abs	BJeLR viability	MazF activator	Vc quorum ag-1	PfHsp40 yeast	3CLpro inhibitor	Vc quorum ag-2
O=C(c1ccc(C(=O)N2CCOCC2)nc1)N1CCOCC1	13.4	-2.1	8.5	16.7*	0.8	5.7	-0.1
Cc1ccc(OCCNC(=O)c2ccc(C)o2)cc1	·	·	-2.8	59.0*	-2.3	·	104.8
CCOc1ccc(NC(=O)Cn2nnc(C(=O)NCc3cccs3)c2N)cc1	-22.1	0.0	-6.9	0.5	-0.8	4.5	·
CCCCNC(=O)c1ccccc1NC(=O)CCSc1ccccc1	-11.5	10.1	3.8	12.5	1.2	3.0	0.4
O=c1[nH]c(SCc2ccc(OC(F)(F)F)cc2)nc2c1CCC2	·	·	·	-0.7	·	·	·
CCCCCn1nc(C(=O)N(CC(C)C)c2c(N)n(CCCC)c(=O)[nH]c2=O)c2ccccc2c1=O	·	3.1	-6.0	9.3	0.8	·	0.0
C=C1CCC(O)C2(C)CCC3C(C)C(=O)OC3C12O (configuration not stated)	·	-0.2	12.8	i	-0.5	1.4	·
CC(=O)Nc1ccc(N2CCCC2)cc1	0.3	-2.3	-10.8	25.0	-0.7	-5.8	0.0
O=C(CC(Sc1ccc(Br)cc1)C(=O)O)c1ccc(F)cc1 (configuration not stated)	18.2	-7.4	-5.3	i	7.5	10.8	·
O=C(O)c1cn[nH]c1-n1cnnn1	4.8	-7.0	5.5	1.8	4.1	-3.0	0.1
O=S(=O)(Cc1ccccc1)N1CCN(Cc2ccc(Br)cc2)CC1	-7.2	0.7	-5.9	i	-0.1	-0.8	·
OCCn1c(SC2CCCCC2)nc2ccccc21	8.5	5.2	4.2	16.7*	1.6	-1.8	-0.4
CCN(CC)c1ccc(CNc2nnnn2C)cc1	39.6	-3.6	7.2	+	0.0	2.7	i
Cc1cc(C(F)(F)F)c2c(N)c(C(=O)NC3CC3)sc2n1	10.5	0.7	-1.6	12.5	-1.0	4.9	1.0
Cc1ccc2nc(SCc3nnc(-c4ccccc4Br)o3)[nH]c2c1	17.2	-2.9	-2.1	12.5	-0.7	4.9	0.3
CCCCN(C)CCNC(=O)c1ccc2c(c1)NC(=O)C(N1CCCCC1)S2 (configuration not stated)	24.2	-0.4	-2.3	16.7*	0.4	2.6	0.1
CCNC(=O)CCSc1nnc(-c2ccco2)o1	-0.8	-10.2	-0.9	835.0*	1.6	4.8	i
COc1cccc(-c2ccc3c(c2)O[C@@H](CN(C)Cc2cncnc2)[C@@H](C)CN([C@H](C)CO)S3(=O)=O)c1	·	·	6.0	i	·	·	·
COc1ccc(C(=O)NCC(c2cccs2)N2CCOCC2)cc1OC (configuration not stated)	·	·	2.9	i	1.0	·	·
O=c1c2ccccc2nnn1CSc1nnc2ccccn12	27.8	2.8	1.4	40.0*	0.6	2.6	5.6
O=C(O)c1ccc(Nc2ncnc3scc(-c4ccccc4)c23)cc1	18.5	-8.4	-8.9	-0.6	-2.3	4.9	·
CCC(NC(=O)Nc1nccs1)(C(F)(F)F)C(F)(F)F	41.4	-11.9	5.0	16.7*	-0.1	3.0	0.6
Cc1nc(SCc2nc3ccc(Br)cc3[nH]2)c2oc3ccccc3c2n1	·	·	-48.5	-0.7	7.3	·	·
C=CCN1C(=O)c2ccc(C(=O)N(CC)CC(=O)Nc3cc(Cl)ccc3C)cc2C1=O	·	6.4	-7.1	15.0*	0.2	·	-0.2
O=C(O)c1cccc(Nc2ncnc3c2cnn3-c2ccccc2)c1	-16.4	-1.5	4.9	16.7*	0.2	-1.7	0.1
SMILES	VHR inh abs	BJeLR viability	MazF activator	Vc quorum ag-1	PfHsp40 yeast	3CLpro inhibitor	Vc quorum ag-2
CCCOC(=O)c1ccc(NC(=O)C2CCCO2)cc1 (configuration not stated)	-12.0	9.1	6.8	16.7*	0.8	2.3	0.1
CC(=O)Nc1ccc(S(=O)(=O)Nc2cccc(-c3ccc4nncn4n3)c2)cc1	5.5	-7.8	3.6	-0.2	1.0	-2.8	·
Cc1ccc2nc(N3C(=O)C(O)=C(C(=O)c4ccco4)C3c3ccc(O)cc3)sc2c1 (configuration not stated)	-19.2	3.1	·	-0.2	-0.2	7.8	·
O=C(NN=Cc1cccc([N+](=O)[O-])c1)c1cc(-c2cccnc2)nc2ccccc12	·	·	11.8	i	0.4	·	·
Cn1c(CNc2cccc(Cl)c2)nnc1SCC(=O)OC1CCCCC1	13.8	4.9	-5.7	16.7*	4.4	1.9	0.1
CCCCNc1c(-c2ccc(OC)c(Sc3ccc(OC)cc3)c2)nc2ccccn12	·	0.8	3.8	-0.4	12.4	·	·
FC(F)(F)c1nnc2sc(-c3cccs3)nn12	-19.2	-3.3	-5.3	16.7*	-0.6	-8.3	3.7
Cc1cc(=O)oc2c(C)c(OC(C)C(=O)NCc3ccccn3)ccc12 (configuration not stated)	-22.1	4.2	-17.7	-0.7	0.1	1.8	·
CN(C)c1cccc(CNC(=O)c2csc([C@H]3C[C@H](O)[C@@H](CO)O3)n2)c1	·	·	·	-0.7	·	·	·
O=C(Nc1cccc(-c2ccc(N3CCOCC3)nn2)c1)c1ccc([N+](=O)[O-])cc1	·	-0.2	2.4	14.3	1.4	·	0.1
O=C(CN1C(=O)COc2ccccc21)c1ccc(Cl)cc1	25.3	1.9	3.9	16.7*	0.4	1.1	0.5
O=C(OC1CCN(c2ncc(C(F)(F)F)cc2Cl)CC1)c1ccc(Cl)cc1	10.5	-0.4	1.2	12.5	-1.3	-7.8	-0.2
Clc1ncnc2scc(-c3ccccc3)c12	17.1	-8.2	-3.1	12.5	-0.9	1.1	0.1
COc1ccc(S(=O)(=O)Nc2ccc(S(=O)(=O)N3CCOCC3)cc2)cc1C	-22.3	0.4	7.0	17.9*	1.1	-3.1	0.4
O=C(Oc1ccc(=O)n(-c2ccccc2)n1)c1cccc(Cl)c1	16.4	-3.3	6.1	25.0*	0.3	4.4	0.3
COc1ccccc1N1CCN(C(=O)c2ccc3noc(-c4ccccc4)c3c2)CC1	·	·	0.0	-0.3	·	·	·
COc1ccc(OC)c(S(=O)(=O)N2CCC(C(=O)N3CCCCCC3)CC2)c1	-2.6	-3.9	1.5	i	0.1	-1.6	·
COc1ccc(-c2oc3cccnc3c2-c2ccc(OC)nc2)cc1	8.9	-1.7	-10.8	i	5.7	3.0	·
CCOc1ccc(-n2nc(C(=O)NC3CCCCC3)c3ccccc3c2=O)cc1	46.6	-1.5	4.4	-0.2	-0.1	-4.5	·
CCCOc1ccc(C2C(C(=O)c3ccc(C)o3)=C(O)C(=O)N2CCN2CCOCC2)cc1OC (configuration not stated)	-4.3	-1.7	6.0	16.7*	0.6	1.1	200.0
